# Experimental data: the supplement of paper PMC7801607
# How the values were obtained:
# CHO = experiment: % viability of CHO cells (MTT); higher = less toxic; settings: 48 h
# In short: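 Viability was given as a percentage of untreated cells and measured colorimetrically by the tetrazolium (MTT) assay. Before this, CHO cells at 10^6 cells/well in 200 µL attached overnight, then received fresh medium containing compound at 2 or 20 µM for 48 h.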
# HepG2-A16-CD81 = experiment: % inhibition of HepG2 viability (CellTiter-Glo); higher = more toxic; settings: 5 µM
# [1] = tested on: Plasmodium falciparum NF54 stage IV/V gametocytes; experiment: % inhibition of gametocyte viability (PrestoBlue); higher = more inhibition; settings: 48 h
# In short: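 Values are percent inhibition of gametocyte viability, normalised to vehicle and kill controls in a single run. Stage IV/V NF54 gametocytes (2% gametocytaemia, 5% haematocrit, 100 µL/well) were held with compound at 1 or 5 µM for 48 h at 37 °C, stationary and hypoxic. Viability was read as 612 nm fluorescence on 70 µL of supernatant after a 2 h incubation with 10 µL PrestoBlue.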
# [2] = tested on: Plasmodium falciparum NF54 asexual blood stage; experiment: % inhibition of asexual blood stage proliferation (pLDH); higher = more inhibition; settings: 72 h
# In short: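 Using 96-well plates, the screen was run twice on separate occasions with Plasmodium falciparum NF54 ring-stage cultures at 1% haematocrit and 2% parasitaemia. Each culture was exposed to compound at 2 or 20 µM for 72 h at 37 °C under a gas mix of 4% CO2, 3% O2 and 93% N2. After incubation, the parasite lactate dehydrogenase assay was read colorimetrically at 620 nm. From this readout, percent inhibition of asexual proliferation was derived against control wells.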
# [3] = tested on: Plasmodium falciparum NF54 stage IV/V gametocytes; experiment: % inhibition of gametocyte viability (ATP bioluminescence); higher = more inhibition; settings: 24 h
# In short: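 Viability of stage IV/V NF54 gametocytes is given as percent inhibition, normalised to control wells in a single run. Gametocytes enriched on density gradients were seeded at 30,000 per well in 96-well plates with compound at 1 or 5 µM and held at 37 °C for 24 h. ATP was then read with the Promega BacTiter Glo bioluminescence system.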
# [4] = tested on: Plasmodium falciparum NF54 stage IV/V gametocytes; experiment: % inhibition of gametocyte viability (luciferase reporter); higher = more inhibition; settings: 48 h
# In short: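 Percent inhibition was normalised to controls from a single run. Stage IV/V gametocytes of the NF54-Pfs16-GFP-Luc line, at 2% gametocytaemia and 2% haematocrit, were exposed to compound at 1 or 5 µM for 48 h at 37 °C under stationary, hypoxic conditions. Luminescence was then read from 30 µL lysate mixed with 30 µL Promega luciferin substrate on a GloMax-Multi+ reader with 10 s integration.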
# [5] = tested on: Plasmodium berghei ANKA liver stage in HepG2-A16-CD81; experiment: % inhibition of liver stage parasite viability (luciferase); higher = more inhibition; settings: 5 µM; 48 h
# Procedure: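 Single-concentration screen of the MMV Pandemic Response Box. P. falciparum NF54 asexual blood stages: pLDH assay, 72 h at 37 °C, 2 and 20 µM, n=2. Stage IV/V gametocytes (NF54): luciferase reporter (NF54-Pfs16-GFP-Luc, 48 h), ATP bioluminescence (24 h) and PrestoBlue (48 h) at 1 and 5 µM, n=1. P. berghei liver stage (luciferase in HepG2-A16-CD81, 48 h post infection) at 5 µM, n=4. All normalised to DMSO and kill controls as % inhibition.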
# 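For % inhibition of HepG2 viability (CellTiter-Glo) in this document: HepG2-A16-CD81 hepatoma cells plated as in the liver-stage assay but without sporozoites, with DMSO wells as negative and 25 µM puromycin as positive control.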
Compound,% viability of CHO cells (CHO; 2 µM),% viability of CHO cells (CHO; 20 µM),% inhibition of HepG2 viability (HepG2-A16-CD81),% inhibition of gametocyte viability ([1]; 1 µM),% inhibition of gametocyte viability ([1]; 5 µM),% inhibition of asexual blood stage proliferation ([2]; 2 µM),% inhibition of asexual blood stage proliferation ([2]; 20 µM),% inhibition of gametocyte viability ([3]; 1 µM),% inhibition of gametocyte viability ([3]; 5 µM),% inhibition of gametocyte viability ([4]; 1 µM),% inhibition of gametocyte viability ([4]; 5 µM),% inhibition of liver stage parasite viability [5]
C[C@H](NC(=O)C(=O)Nc1ccccc1C(C)(C)C)C(=O)N[C@@H](CC(=O)O)C(=O)COc1c(F)c(F)cc(F)c1F,113%,63.6%,0.382%,< 0%,< 0%,31.7%,46.9%,< 0%,< 0%,1.5%,2.48%,5.8%
O=C(O)COc1cccc2c1CC[C@](O)(COC(=O)N(c1ccccc1)c1ccccc1)C2,92.5%,105%,-9.51%,23.2%,25.8%,11.3%,-4.41%,< 0%,< 0%,1.62%,< 0%,13.6%
CCNC(=O)Nc1cn2c(-c3ncc(CC)cn3)cc(-c3cccnc3)cc2n1,91.8%,58.4%,0.015%,19.9%,36.7%,46%,88.1%,7.29%,24.5%,1.08%,6.06%,4.97%
Fc1ccc(-n2cc(Cn3c(-c4cccc(F)c4)nc4ccccc43)nn2)cc1,86.4%,78.7%,-1.61%,< 0%,43.7%,9.59%,83.1%,< 0%,< 0%,< 0%,< 0%,6.9%
Cc1cc(-c2ccccc2)c(C(=O)C(=O)Nc2ccc(N3CCN(c4ncc(F)cn4)CC3)cc2)n1C,90.7%,72.7%,10.6%,< 0%,< 0%,2.18%,63.9%,5.9%,5.39%,< 0%,< 0%,58.8%
CC[C@@]1(O)C(=O)OCc2c1cc1n(c2=O)Cc2cc3c([N+](=O)[O-])cccc3nc2-1,128%,99.3%,65.7%,< 0%,< 0%,10.9%,66.6%,5.04%,< 0%,< 0%,< 0%,62.8%
Nc1cnn(C2OC(CO)C(O)C2O)c(=O)n1 (stereo not drawn),109%,110%,9.61%,< 0%,12.5%,61.7%,38.4%,3.6%,< 0%,4.96%,6.45%,-44.9%
CC1=C(/C=C/C(C)=C/C=C/C(C)=C/C(=O)Nc2ccc(O)cc2)C(C)(C)CCC1,118%,102%,4.42%,< 0%,< 0%,33.3%,90%,< 0%,< 0%,< 0%,< 0%,13.4%
CCc1nc2ccccn2c1C(=O)NCc1ccccc1,123%,58.5%,6.82%,< 0%,< 0%,6.85%,18.2%,< 0%,< 0%,< 0%,8.65%,25.4%
COc1cc(NC(=O)CN2C(=O)NC(c3ccccc3)(c3ccccc3)C2=O)cc(OC)c1,91.4%,102%,-3.2%,< 0%,28.9%,-4.55%,7.51%,< 0%,< 0%,< 0%,8.59%,9.85%
CC[C@@]1(O)C(=O)OCc2c1cc1n(c2=O)Cc2cc3c(CN(C)C)c(O)ccc3nc2-1,88.8%,67.7%,35%,21.5%,26.1%,14.3%,82.3%,6.83%,< 0%,1.24%,5.33%,60.8%
CC(C)Cn1c(=O)n(C)c(=O)c2c(-c3cncn3C)n(Cc3cccc4ccccc34)nc21,92.4%,102%,8.23%,3.5%,22.5%,85.2%,118%,< 0%,< 0%,11.4%,< 0%,-8.38%
COc1cc(C(C(=O)NC2CCCCC2)N(C(=O)Cc2c[nH]c3ccccc23)c2ccc(C(C)C)cc2)cc(OC)c1OC (stereo not drawn),90.8%,90.4%,1.92%,18.7%,22.7%,22.1%,71.8%,< 0%,7.49%,1.84%,18.1%,18.7%
CCOC(=O)N[C@@H]1CC[C@@H]2[C@@H](C1)C[C@H]1C(=O)O[C@H](C)[C@H]1[C@H]2/C=C/c1ccc(-c2cccc(F)c2)cn1,72.3%,62.2%,7.92%,15.9%,-0.253%,42.6%,71.5%,17.7%,33%,7.62%,27.4%,33.5%
CCOC(=O)Nc1cc(NC(C)CC(C)CN(CC)CC)c2nc(-c3ccccc3)c(-c3ccccc3)nc2n1 (stereo not drawn),94%,116%,12.9%,26.4%,51.1%,37.7%,54.6%,28%,75%,< 0%,51.1%,55.5%
CCC[C@H](NC(=O)[C@@H]1[C@H]2CCC[C@H]2CN1C(=O)[C@@H](NC(=O)[C@@H](NC(=O)c1cnccn1)C1CCCCC1)C(C)(C)C)C(=O)C(=O)NC1CC1,94.8%,100%,-4.56%,< 0%,7.89%,49.1%,57%,6.88%,10.7%,3.5%,< 0%,6.72%
CC(=O)Nc1cc(NS(=O)(=O)c2ccc(Cl)cc2)cc2c(Cl)n[nH]c12,108%,81.2%,2.74%,21.4%,50%,20.6%,75%,6.24%,3.03%,< 0%,< 0%,11.8%
NC1C2CC3CC(C2)CC1C3 (stereo not drawn),78.9%,70.3%,-1.51%,21.5%,18.1%,76.1%,43.4%,6.86%,5.87%,9.54%,9.98%,9.47%
Nc1nc(F)nc2c1ncn2[C@H]1O[C@@H](CO)[C@H](O)[C@@H]1O,33.8%,4.44%,77.8%,21.2%,19.8%,67.3%,72.4%,11.1%,< 0%,4.93%,35.8%,76%
